Screens: PubChem, National Center for Advancing Translational Sciences (NCATS)
Most compounds without a hit are left out; they make up all but 21% or so of the library.
NS1 function inh = qHTS Assay for Inhibitors of Influenza NS1 Protein Function | Potency, µM (series often up to 46.1 µM) | 0.4% of 270,000 active; calls by dose curve; also: actives are rising curves; nearly all actives have a fitted effect of over 50% in size
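In this qHTS, NS1 from influenza A is expressed in budding yeast, where it slows growth. Cells are switched from glucose to 2% galactose medium (pH 6.0, -URA), treated with compound, and growth recovery is read at OD600.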
Pf growth 96h = Primary qHTS for delayed death inhibitors of the malarial parasite plastid, 96 hour incubation; P. falciparum luciferase reporter growth, 96 h; Potency, µM (doses to about 28.7 µM), hits mostly inhibitors; 6.9% of 320,000 active
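Two parasite generations (96 h, 37 C, 5% CO2) of compound exposure in infected erythrocytes (0.05% parasitemia, 2% hematocrit). Luciferase-reporter P. falciparum; decreased luminescence indicates inhibited growth, aimed at apicoplast-acting delayed death.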
FBPA Giardia inh = qHTS Assay for Inhibitors of Fructose-1,6-bisphosphate Aldolase from Giardia Lamblia. A8B2U2. purified Giardia FBPA. Potency, µM (series often up to 59.6 µM), most hits filed as inhibitors. 0.71% of 290,000 active; also: nearly all actives have a fitted effect of over 55% in size
Target sequence (A8B2U2 whole entry, looked up): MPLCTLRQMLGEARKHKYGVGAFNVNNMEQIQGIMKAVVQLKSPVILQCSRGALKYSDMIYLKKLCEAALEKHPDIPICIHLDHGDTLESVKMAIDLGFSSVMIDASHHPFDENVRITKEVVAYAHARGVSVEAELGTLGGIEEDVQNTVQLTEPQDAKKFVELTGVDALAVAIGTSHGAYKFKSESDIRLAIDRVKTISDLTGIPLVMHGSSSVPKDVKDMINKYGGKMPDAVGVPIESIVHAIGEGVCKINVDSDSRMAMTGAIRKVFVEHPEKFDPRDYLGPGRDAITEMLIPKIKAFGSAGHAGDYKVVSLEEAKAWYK
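Giardia FBPA (40 nM reagent) was preincubated 10 min at RT with compound (up to 57.5 uM final), then substrate plus GAPDH/TPI/NAD/arsenate coupling system with diaphorase/resazurin was added; resorufin fluorescence (525/598 nm) was read after 20 min.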
CHX counter = Cycloheximide Counterscreen for Small Molecule Inhibitors of Shiga Toxin; max response, %; 12% of 300,000 active; cell reporter, cycloheximide protein synthesis inhibition counterscreen; in the data active = max response mostly above about 13%, no sharp cut-off; inactive = mostly below about 14%; also: read at 38.3 µM for the half of the compounds with a filed dose
Shiga toxin inh = A qHTS for Small Molecule Inhibitors of Shiga Toxin; Vero cells, Shiga toxin protein synthesis inhibition reporter; inhibition, % at 38.7 µM; 9.2% of 290,000 active; AID 2315, 2010; in the data active = inhibition mostly above about 28%, no sharp cut-off; inactive = mostly below about 43%
Pf growth 48h = Primary qHTS for delayed death inhibitors of the malarial parasite plastid, 48 hour incubation | P. falciparum luciferase growth in erythrocytes, 48 h | Potency, µM (top dose mostly 28.7 µM), hits mostly inhibitors | 5.9% of 310,000 active | AID 504832, 2011
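Luciferase-expressing P. falciparum in infected erythrocytes (2% hematocrit, 0.1% parasitemia final) in RPMI 1640/0.5% Albumax were exposed to compound for 48 hours at 37 C, 5% CO2; growth read as luminescence.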
Of the large screens only hits and unclear results are named; the others gave an inactive call. Unless noted, calls follow the shape of the dose curve; as a rule, active = well fitted curve in the direction sought with a large enough effect; inconclusive = small, poorly fitted or top-dose-only effect, or another doubt; inactive = no such curve, though single readings can be large; an effect the other way counts as inactive or inconclusive.

CCOC(=O)C1CCN(C(=O)CNC(=O)c2nn(-c3ccc(OC)c(Cl)c3)c(=O)c3ccccc23)CC1	Pf growth 96h inconclusive, CHX counter 25, Pf growth 48h inconclusive
COc1ccc(/C=N/OCC(=O)N(Cc2ccc(OC)cc2)c2ccccc2C(=O)O)cc1	none
c1ccc(C2=NNC(=NC3CC3)SC2)cc1	CHX counter 15
COc1ccc(N2CCN(C(=O)NC34CC5CC(CC(C5)C3)C4)CC2)cc1	Pf growth 96h 5.2µM (no result: Pf growth 48h)
CS(=O)(=O)Nc1ccc([N+](=O)[O-])cc1OC1CCCCC1	none (no result: NS1 function inh, Pf growth 96h, CHX counter, Shiga toxin inh, Pf growth 48h)
Nc1c(C(=O)NCc2ccco2)sc2nc3c(cc12)C(=O)CCC3	Pf growth 96h inconclusive, FBPA Giardia inh inconclusive
CC(C)c1ccc(Nc2ccc(C(=O)O)cc2[N+](=O)[O-])cc1	CHX counter 19
O=C(NNC(=O)C1C2C=CC(C2)C1C(=O)O)c1ccccc1 (centres undefined)	CHX counter 39, Shiga toxin inh 101
Cc1cc(Br)ccc1OCCCCNCCO	Pf growth 96h 10µM, Pf growth 48h inconclusive
CC(C)c1onc(C(=O)NCc2ccc(F)cc2)c1[N+](=O)[O-]	Pf growth 96h inconclusive, Pf growth 48h inconclusive
N#Cc1ccc(CSc2nnc(Nc3ccccc3)s2)cc1	none (no result: Pf growth 48h)
Cc1nc(Nc2cccc(Cl)c2)c2oc3ccccc3c2n1	Pf growth 96h inconclusive, CHX counter 20, Shiga toxin inh 31
O=C(O)c1cccc(Nc2ncnc3ccccc23)c1	Pf growth 96h inconclusive
Cn1cc(Cl)c(-c2nc3ccccc3[nH]2)n1	CHX counter 26, Shiga toxin inh 71 (no result: Pf growth 48h)
COc1ccc(C=O)cc1CSc1ncccc1C(=O)O	none
COc1ccc(C)cc1Nc1ccc(C(=O)O)cc1[N+](=O)[O-]	none (no result: NS1 function inh)
O=C(NC1CCCCC1)c1cc(S(=O)(=O)N2CCOCC2)c(Cl)cc1Cl	Pf growth 96h inconclusive
Cn1c(=O)c2c(SCC(=O)Nc3ccccc3F)nc(-c3ccccc3F)nc2n(C)c1=O	none (no result: FBPA Giardia inh)
Oc1c(Cl)cc(Cl)cc1/C=N/c1nc(-c2ccc(Cl)cc2)cs1	Pf growth 96h inconclusive
CC(=O)Nc1ccc(S(=O)(=O)Nc2nnc(CC(C)(C)C)s2)cc1	Pf growth 96h inconclusive, CHX counter 21.5, Shiga toxin inh 76.5
CC1CCc2sc(NC(=S)NC(=O)c3ccccc3)c(C#N)c2C1 (centres undefined)	CHX counter 26, Shiga toxin inh active
CCCCC#Cc1nc(NC)c2ncn([C@@H]3O[C@@H](CO)[C@H](O)[C@H]3O)c2n1	none (no result: NS1 function inh, Pf growth 96h, CHX counter, Shiga toxin inh, Pf growth 48h)
Cc1ccc2[nH]c3c(=O)n(CCN4CCOCC4)cnc3c2c1	CHX counter 39, Shiga toxin inh 61
CCCCCC(=O)NC(=S)NC1C2CC3CC(C2)CC1C3 (centres undefined)	Pf growth 96h 3.7µM, Pf growth 48h 4.65µM
C=Cn1cc[n+](CC(=O)c2ccc(Br)cc2)c1	Pf growth 96h 6.57µM, Pf growth 48h inconclusive
CC(C)(C)c1cc(CN2CCOCC2)c(C(=O)O)o1	Pf growth 96h 3.3µM
CN(C)C(=O)CSc1cnc2ccccc2n1	none (no result: NS1 function inh)
COc1ccc(OC)c(NC(=O)c2cc(-c3c(C)cc(C)cc3O)n[nH]2)c1	Pf growth 48h inconclusive
CCOC(=O)c1ccccc1NC(=O)COc1coc(CN2CCc3ccccc32)cc1=O	Pf growth 96h 12µM, Pf growth 48h inconclusive (no result: NS1 function inh, FBPA Giardia inh, CHX counter, Shiga toxin inh)
CCOc1ccc(NC(=O)Nc2cccs2)cc1	Pf growth 96h inconclusive, CHX counter 47, Shiga toxin inh 61 (no result: Pf growth 48h)
COc1ccc(CN(C(=O)c2snc(C(N)=O)c2N)C(C(=O)NC2CCCC2)c2ccc(OC)cc2)cc1 (centres undefined)	Pf growth 48h inconclusive
CCOc1ccc(NC(=S)Nc2cc(C)[nH]n2)cc1	CHX counter 27, Shiga toxin inh 62
Cc1cc(NC(=O)CSc2cn(CCNC(=O)c3ccc(Cl)cc3)c3ccccc23)no1	NS1 function inh inconclusive, CHX counter 38
CC1CCCC(C)N1C(=O)COC(=O)CNC(=O)c1ccc(Cl)cc1Cl (centres undefined)	none (no result: NS1 function inh, FBPA Giardia inh, CHX counter, Shiga toxin inh)
COC(=O)c1c(NC(=O)CSc2ncnc3c2cnn3-c2ccccc2Cl)sc2c1CCCC2	Pf growth 96h inconclusive, Pf growth 48h inconclusive
O=C(Nc1ccc(N2CCOCC2)c(Cl)c1)c1cccc(F)c1	FBPA Giardia inh inconclusive, CHX counter 44, Shiga toxin inh 119 (no result: Pf growth 96h)
O=C(NCC1CCCO1)c1cc2c([nH]c3ccccc32)c(-c2cccc(Cl)c2)n1 (centres undefined)	Pf growth 96h 5.86µM, Pf growth 48h inconclusive
O=C(N/N=C/c1cnc(N2CCCCC2)s1)c1ccc(C(F)(F)F)cc1	Pf growth 96h inconclusive, Pf growth 48h 3.29µM
CC(C)c1ccc(N(C(=O)c2csnn2)C(C(=O)NC(C)(C)C)c2ccncc2)cc1 (centres undefined)	CHX counter 35
COc1ccc(NC(=O)CSc2nc3[nH]c(=O)cc(O)c3s2)cc1OC	Pf growth 96h inconclusive (no result: NS1 function inh, FBPA Giardia inh, CHX counter, Shiga toxin inh)
Oc1ccccc1-c1cc(C(F)(F)F)nc(-c2ccccc2)n1	Pf growth 96h inconclusive, Pf growth 48h inconclusive
COc1ccc(-c2c([C@H]3[C@@H]4C=CCC[C@@]4(C)C(=O)N3Cc3ccccc3)ccc3ccccc23)cc1OC	Pf growth 96h 5.2µM, Pf growth 48h 5.2µM
COc1ccc(Nc2nc(C(=O)NCc3ccco3)cs2)cc1	Pf growth 96h inconclusive, CHX counter 13.8, Pf growth 48h inconclusive
COc1ccc2cc(CN(CC3COCCO3)S(=O)(=O)c3ccccc3)c(=O)[nH]c2c1 (centres undefined)	none
CCCCNS(=O)(=O)c1ccc(OC)c2ncccc12	none
O=C(N[C@H]1CCCCNC1=O)c1cc(COc2ccc(F)cc2F)on1	CHX counter 19
O=C(CN1C(=O)C2CCCCC2C1=O)Nc1cc(C(F)(F)F)ccc1N1CCCC1 (centres undefined)	Pf growth 48h inconclusive (no result: NS1 function inh, FBPA Giardia inh, CHX counter, Shiga toxin inh)
CS(=O)(=O)c1cnc2c(-c3ccc(F)cc3)cnn2c1N	CHX counter 58, Shiga toxin inh 61
O=C(Nc1ccc(CN2CCOCC2)cc1)c1ccccc1F	CHX counter 42, Shiga toxin inh 92
O=C(NCc1ccncc1)c1ccc(Cl)c(S(=O)(=O)N2CCOCC2)c1	Pf growth 48h inconclusive
O=C(CNC(=O)c1ccccc1F)OCC(=O)c1ccc(Cl)s1	none
CC1CC(C)CN(C(=O)Cn2c(=O)n(CCCC(=O)NCc3ccco3)c(=O)c3sccc32)C1 (centres undefined)	none
CSCc1c(C(=O)OCC(=O)NC2CCCCC2)oc2ccccc12	none (no result: NS1 function inh, FBPA Giardia inh, CHX counter, Shiga toxin inh)
COc1ccc(-c2ccc3c(N)c(C(=O)Nc4cccc(C)c4)sc3n2)cc1	CHX counter 43 (no result: NS1 function inh, Pf growth 96h, FBPA Giardia inh, Pf growth 48h)
O=C(N/N=C/c1cn(-c2ccccc2)nc1-c1cc2ccccc2o1)c1ccccc1Br	CHX counter 66, Shiga toxin inh 100
